BAZ2B block = inhibitors of human BAZ2B bromodomain; Q9UIF8; AlphaScreen BAZ2B-H3K14Ac peptide displacement; Potency, µM (highest dose often 114 µM), without a hit: top-dose activity change, negative = inhibition, usual class: inhibitors; 4.4% of 360,000 active; AID 504333; note: % is set by controls: 0 for no effect and ±100 for the full control effect; nearly all actives have a fitted effect of over 60% in size
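BAZ2B (50 nM) with biotin-H3(5-23)K14Ac peptide (50 nM) in PBS pH 7.4, 0.01% Tween-20, preformed 30 min, then compound 30 min at room temperature; top concentration 110uM. AlphaScreen streptavidin donor/nickel chelate acceptor beads (10 ug/mL final), 20 min dark, signal read.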
Sfp inh = inhibitors of Bacillus subtilis Sfp phosphopantetheinyl transferase; Q9F4F7; Biochemical Sfp PPTase activity, qHTS; Potency, µM, inactives show largest response in the series, negative = inhibition, usual class: inhibitors; 3.5% of 310,000 active; AID 1490;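 note: the enzyme is Sfp with the accession as filed and its product quenches rhodamine fluorescence; 0% = enzyme reaction without inhibitor and -100% = no enzyme wells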
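Fluorescence-quenching assay: 15 nM Sfp-PPTase preincubated 15 min at room temperature with compound, then 5 uM rhodamine-CoA and 12.5 uM BHQ-2-labelled YbbR peptide added. Fluorescence (ex 525/em 598 nm) read at start and after 30 min; difference gives rate.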
JMJD2A Tudor inh = inhibitors of human JMJD2A Tudor domain; O75164; AID 504339; AlphaScreen JMJD2A-Tudor / H3K4me3 peptide binding; 4.4% of 390,000 active; Potency, µM (top dose mostly 114 µM), for the others: at the highest dose activity change, negative = inhibition, usual class: inhibitors; note: % is set by controls: 0 for no effect and ±100 for the full control effect; nearly all actives have a fitted effect of over 50% in size
HP1b chromo inh = blocks HP1-beta chromodomain binding to methylated histone tails; AlphaScreen HP1-beta / biotin-H3K9me3 peptide binding; Potency, µM (highest dose often 114 µM), for the others: at the top dose activity change, negative = inhibition, hits mostly inhibitors; 0.56% of 390,000 active; AID 540317; note: nearly all actives have a fitted effect of over 70% in size
Target sequence (P83916 whole entry, looked up): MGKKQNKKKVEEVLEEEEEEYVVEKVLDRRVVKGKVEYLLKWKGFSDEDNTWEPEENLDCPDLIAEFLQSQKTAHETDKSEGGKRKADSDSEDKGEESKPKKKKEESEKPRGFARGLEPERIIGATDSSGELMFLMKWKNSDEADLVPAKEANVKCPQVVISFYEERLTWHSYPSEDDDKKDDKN
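Compound inhibition of the preformed complex between 50 nM HP1-beta and 50 nM biotinylated H3K9me3 peptide was read by AlphaScreen. Buffer was PBS pH 7.4 with 0.01% Tween-20. Incubations ran 30 min at room temperature, with 10 ug/mL donor/acceptor beads.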
G9a block = blocks human histone lysine methyltransferase G9a | 8.8% of 350,000 active | Potency, µM (highest dose often 102 µM), for the others: top-dose activity, negative = inhibition, most hits filed as inhibitors | G9a H3K9 monomethylation, AlphaScreen, 2 h | AID 504332; note: % is set by controls: 0 for no effect and ±100 for the full control effect; nearly all actives have a fitted effect of over 75% in size
Target sequence (Q96KQ7 913-1193 limits assumed): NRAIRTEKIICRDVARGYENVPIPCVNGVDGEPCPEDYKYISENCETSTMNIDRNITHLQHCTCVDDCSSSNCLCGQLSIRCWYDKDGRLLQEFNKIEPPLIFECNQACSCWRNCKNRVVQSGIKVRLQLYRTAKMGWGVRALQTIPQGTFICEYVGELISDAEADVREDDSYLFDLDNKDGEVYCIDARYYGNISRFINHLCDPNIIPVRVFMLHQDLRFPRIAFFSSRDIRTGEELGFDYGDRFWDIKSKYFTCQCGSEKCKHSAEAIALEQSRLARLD
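G9a (20 nM) preincubated 15 min RT with compounds, then 500 nM biotinylated H3K9 peptide and 20 uM SAM added; 2 h RT reaction. Monomethyl-H3K9 product detected by AlphaScreen with anti-H3K9me1 antibody, streptavidin donor and anti-rabbit IgG acceptor beads.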
12-LOX inh = ALOX12 (human) lipoxygenase inhibition | P18054 | AID 1671190 | Potency, µM (series often up to 108 µM), inactives show top-dose activity change, negative = inhibition, hits mostly inhibitors | purified 12hLO, xylenol orange hydroperoxide absorbance | 1.1% of 580,000 active; note: % is set by controls: 0 for no effect and ±100 for the full control effect
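Purified human 12hLO at 150 nM in 25 mM Hepes, 0.01% Triton X-100, pH 7.0, preincubated 15 min at room temperature with compound. Reaction started with 40 uM arachidonic acid, 30 min at room temperature. Hydroperoxide measured by Fe-xylenol orange, 573/405 nm absorbance ratio.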
* hit, by the source's call; u = inconclusive; x = no result given; [ ] = remark or other dose. Only some compounds are listed: those with a hit (about 8.7% of all), similar ones and a draw of the others. Calls come from the whole dose curve; as a rule, active = well fitted curve in the direction sought with a large enough effect; inconclusive = small, poorly fitted or top-dose-only effect, or another doubt; inactive = no such curve, though single readings can be large; an effect the other way counts as inactive or inconclusive. Potency is the fitted concentration of half-maximal effect.

SMILES	BAZ2B block	Sfp inh	JMJD2A Tudor inh	HP1b chromo inh	G9a block	12-LOX inh
O=C(O)[C@@H](c1ccccc1)N1Cc2ccccc2C1=O	20µM*	28µM*	25µM*	-11%	40µM*	40µM*
N#Cc1ccc(C(=O)Nc2nnc(-c3ccco3)o2)cc1	18µM*	24%	79µM*	35%	-30%	40%
CCc1ccccc1N(C(C)=O)c1nc(COc2ccccc2C(N)=O)cs1	x	x	x	x	x	15%
CC(C)Oc1ccc(Cn2c(-c3ccco3)n[nH]c2=S)cc1	-35%	u	40µM*	-10%	0.71µM*	u
Cc1nn(S(=O)(=O)c2ccc(C(C)C)cc2)c(C)c1S(=O)(=O)N1CCOCC1	u	20%	79µM*	41%	35µM*	u
O=C(CNCC1CCCCC1)Nc1ccccc1N1CCCCC1	u	u	-76%[57.1 µM]	-25%	u	u
CCOc1cccc(C(c2c[nH]c3ccccc23)c2c[nH]c3ccccc23)c1O	x	x	x	x	x	4µM*
COc1cc(/C=C2/NC(=O)NC2=O)ccc1OCc1ccc(C(=O)O)cc1	x	x	x	x	x	-14%
Cc1c(Cl)c([N+](=O)[O-])nn1CC(=O)N1CCN(C23CC4CC(CC(C4)C2)C3)CC1	-4%	-28%	-21%	-5%	45µM*	9%
O=C(Nc1cccc(-c2ccco2)c1)C1CCN(Cc2ccc(CO)o2)CC1	x	x	x	x	x	-12%
CCN(CC)C(=O)[C@@H]1CCCN1C1(C(=O)NC)COC1	x	x	x	x	x	15%[176 µM]
CC1=Nn2c(nnc2-c2cc(-c3ccccc3)n[nH]2)SC1	11%	-1%	0%	43%	14µM*	2%
CCOC(=O)c1c(OCC)[nH]c2c1cc(O)c1ccccc12	50µM*	u	50µM*	u	u	u
CC(=O)NC1(C)CCN(Cc2cnc(-c3ccccc3OCc3ccccc3)s2)CC1	x	x	x	x	x	8.9µM*
Cc1cc(Cl)ccc1NC(=O)Cn1nc(C)c2c(C)n(-c3ccccc3)nc2c1=O	56µM*	x	-34%	8%	-42%[59 µM]	-21%
COc1ccc2c(c1)C(C)=CC(C)(C)N2C(=O)Nc1cccc(Cl)c1	x	x	x	x	x	40µM*
O=C(NCc1cc2n(n1)CCCNC2)C1Cc2ccccc2S(=O)(=O)N1 (configuration not stated)	x	x	x	x	x	35%
CCn1c(COc2ccc3c(c2)OCO3)nnc1SCC(=O)c1ccccc1	u	u	-18%	13%	11µM*	26%
CCN(CCNC(=O)C1CCC(=O)N1Cc1ccc(C)cc1)c1ccccc1 (configuration not stated)	-24%	15%	4%	28%	50µM*	1%
COc1cc2nc(N(CCCN(C)C)C(=O)c3ccc(S(=O)(=O)N4CCc5ccccc5C4)cc3)sc2cc1OC	-37%	x	-16%	3%	40µM*	u
O=C1NC(=Nc2ccc(O)cc2)S/C1=C/c1ccco1	-13%	-1%	-28%	-15%	u	u
CC(=O)C1=C(O)C(=O)N(c2ccc(Br)cn2)C1c1ccccc1F (configuration not stated)	-10%	12%	-11%	47%	u	u
Cc1c(Cl)cccc1Nc1nc(NCCO)c2ccccc2n1	-16%	-21%	-15%	16%	79µM*	u
O=C(CCCCCCCC(=O)N/N=C/c1ccc(Cl)cc1)N/N=C/c1ccc(Cl)cc1	x	x	x	x	x	40%
CC1CCOC(c2coc3ccccc3c2=O)O1 (configuration not stated)	11%	-12%	-9%	9%	-12%[59 µM]	7%
CCOP(=O)(OCC)C(Nc1cccc([N+](=O)[O-])c1)c1ccc(N(C)C)cc1 (configuration not stated)	40µM*	8%	50µM*	u	u	73%
CCN1CCC2(CCC1=O)CN(Cc1ccc(C)c3ccccc13)CCN2C (configuration not stated)	x	x	x	x	x	47%
C#CCNCc1ccc(F)cc1	x	x	x	x	x	16%
O=C(Nc1ccc2oc(-c3cccc4ccccc34)nc2c1)c1ccc2c(c1)OCCO2	x	x	x	x	x	33%
Cc1ccccc1N=Nc1ccc(O)c2ncccc12	7.9µM*	3%	u	u	u	-37%
